In the library only some 0.12% were active in any assay of this set; here they are far more common.
Caspase-1 inhib: qHTS Assay for Allosteric/Competitive Inhibitors of Caspase-1 | Caspase-1 enzyme, Ac-WEHD-AFC fluorogenic rate | Potency, µM (top dose mostly 57.5 µM), without a hit: at the highest dose activity change, negative = inhibition, usual class: inhibitors | 75,000 compounds, 0.03% hits | AID 900, 2007;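 note: plate controls were vehicle for no effect and no substrate for full effect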
USP2a inhib: qHTS Assay for Inhibitors of Ubiquitin-specific Protease USP2a; Ubiquitin carboxyl-terminal hydrolase 2 (Homo sapiens), O75604; USP2a enzymatic assay, qHTS inhibition; Potency, µM (top dose mostly 38.3 µM), for the others: at the top dose activity change, negative = inhibition, hits mostly inhibitors; 60,000 compounds, 0.1% hits; note: nearly all actives have a fitted effect of over 60% in size
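USP2 core (20nM final) preincubated 30 min RT with compound, then Ub-PLA2 20nM and NBD C6-HPC 20uM final added; buffer 20mM Tris-HCl pH 8.0, 2mM CaCl2. Fluorescence Ex 460/Em 535 read at 0 and 2.5 h; normalized to NEM.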
Casp7 inh: qHTS Assay for Allosteric/Competitive Inhibitors of Caspase-7; P55210; recombinant caspase-7, Ac-DEVD-AFC fluorescence rate; Potency, µM (doses to about 57.5 µM), without a hit: at the top dose activity change, negative = inhibition, most hits filed as inhibitors; 75,000 compounds, 0.02% hits; active = well fitted inhibition curve with a large enough effect in the main read-out, with a control signal flat, not every such curve was filed as active; inconclusive = small, poorly fitted or top-dose-only effect, or a change in a side signal; note: % of control where 0% means no effect
* marks the source's active call; other numbers are inactive results; u = inconclusive; x = no result given; [ ] = another dose, or the depositor's remark. Unless noted, calls come from the whole dose curve; as a rule, active = well fitted curve in the direction sought with a large enough effect; inconclusive = small, poorly fitted or top-dose-only effect, or another doubt; inactive = no such curve, though single readings can be large; an effect the other way counts as inactive or inconclusive. Potency is the fitted concentration of half-maximal effect.

SMILES	Caspase-1 inhib	USP2a inhib	Casp7 inh
O=C(N/N=C1/C[C@@H](O)[C@@H](O)[C@@H]2[C@H]3C(=O)N(c4ccc(F)cc4F)C(=O)[C@@H]3CC[C@@H]12)OCc1ccccc1	-13%[11.5 µM]	x	-1%[11.5 µM]
COc1cc(NCC[C@@H]2CCCCN2)c2ncccc2c1	-4%[11.5 µM]	x	1%[11.5 µM]
O=C1Cc2ccccc2C(=O)N1CCc1ccccc1	5µM*	x	6.3µM*
COc1ccc(-c2c(O)c3c(OC)c4c(cc3oc2=O)OC(C)(C)CC4)cc1	0%	-12%	2%
CN1CCN(c2ncc3nc(CCc4ccccc4)c(=O)n(C4CC4)c3n2)CC1	x	267%	u
O=C1c2ccc(O)c(O)c2C(=O)c2c(O)ccc(O)c21	-3%	4µM*	-23%
Cc1ccc(S(=O)(=O)Nc2ccc(O)c(C(=O)O)c2)c(C)c1	1%	x	2%
O=C(OCC1OC(OC(=O)c2cc(O)c(O)c(OC(=O)c3cc(O)c(O)c(O)c3)c2)[C@@H](OC(=O)c2cc(O)c(O)c(OC(=O)c3cc(O)c(O)c(O)c3)c2)C(OC(=O)c2cc(O)c(O)c(OC(=O)c3cc(O)c(O)c(O)c3)c2)C1OC(=O)c1cc(O)c(O)c(OC(=O)c2cc(O)c(O)c(O)c2)c1)c1cc(O)c(O)c(OC(=O)c2cc(O)c(O)c(O)c2)c1 (stereo not given in full)	u	1µM*	u
O=c1oc2ccccc2n1CCn1c2ccccc2c2nc3ccccc3nc21	-14%	10µM*	-9%
Cc1ccc(N2C(=O)[C@@H]3[C@H](C2=O)C2c4ccccc4C=CN2[C@@H]3C(=O)c2ccco2)cc1 (stereo not given in full)	x	37%	u
CC1CCN(CC[C@@H]2CCCN2S(=O)(=O)c2cccc(O)c2)CC1	1%	2%	-1%
Cc1ccc([C@@]2(C)CC/C(=N/N=C3\CC[C@](C)(c4ccc(C)c(C)c4)c4cc(C)c(C)cc43)c3cc(C)c(C)cc32)cc1C	1%[11.5 µM]	x	1%[11.5 µM]
COc1cccc(NC(=O)c2cccs2)c1	-1%	1%	-1%
O=C(C1CCCCC1)N1CCC(c2nc3c(nnn3Cc3ccccc3Cl)c(=O)[nH]2)CC1	0%	34%	u
C[C@@H]1C(=O)N(C)C(=O)c2nc[nH]c21	-2%	-1%	2%
CC[C@]1(O)C[C@H]2CN(CCc3c([nH]c4ccccc34)[C@](C(=O)OC)(c3cc4c(cc3OC)N(C)[C@@H]3[C@](O)(C(=O)OC)[C@H](OC(C)=O)[C@]5(CC)C=CCN6CC[C@]43[C@@H]65)C2)C1	7%	23%	-1%
CN(C)CCCN=c1c2ccccc2n(C)c2[nH]c(=O)n(C)c(=O)c12	3%[11.5 µM]	x	-3%[11.5 µM]
O=C(/C=C\c1ccc(O)cc1)c1ccc(O)cc1O	2%	-8%	-3%
COc1ccc(N2CCN(CC(=O)Nc3c(C)cc(C)cc3C)CC2)cc1	-3%	-6%	-1%
OCC1OC([S-])[C@H](O)C(O)C1O.[Au+] (stereo not given in full)	-15%	u	u
O=C(c1ccc(Cl)c(Cl)c1)N(Cc1ccco1)c1ccc(O)cc1	0%	1%	13µM*
O[Si@](CCCN1CCCCC1)(c1ccc(F)cc1)C1CCCCC1	-2%	3%	2%
N#Cc1c(-c2ccco2)c2c([nH]c1=S)CCCC2	u	13µM*	-26%
COc1ccc2nc3c(nc2c1)C(=O)c1ccccc1-3	-10%	x	-5%
CC1(C)N=C(N)N=C(N)N1c1cccc(CSc2ccccc2)c1	3%[11.5 µM]	x	-3%[11.5 µM]
SMILES	Caspase-1 inhib	USP2a inhib	Casp7 inh
CC(=O)O[C@@H]1C[C@]2(C)[C@H](C[C@@H](O)[C@H]3[C@@]4(C)CC[C@@H](O)[C@@H](C)[C@@H]4CC[C@@]32C)/C1=C(\CCC=C(C)C)C(=O)O	-2%	7%	-9%
CN1CCN(c2ncc3nc(-c4ccc(F)cc4)c(=O)n(C4CC4)c3n2)CC1	x	10µM*	u
COc1cc(N[C@@H](C)CCCN)c2ncccc2c1	2.5µM*	2%[17.1 µM]	-22%[25.7 µM]
Nc1c(S(=O)(=O)O)cc(Nc2cccc(S(N)(=O)=O)c2)c2c1C(=O)c1ccccc1C2=O	-1%[11.5 µM]	x	-2%[11.5 µM]
CC(C)[C@@H]1O[C@H](/C=C\c2ccccc2)OCC1(C)C	-3%[11.5 µM]	x	0%[11.5 µM]
N.N.N.N.N.N.N.N.N.N.N.N.N.N.O.O.[Ru].[Ru].[Ru]	0%	u	1%

Source: PubChem (National Center for Advancing Translational Sciences (NCATS))
